In PubChem BioAssay (EPA / NIEHS):
Calls of active or inactive are those of the source. The calls were made as follows: active = hit-call score of the fitted dose curve at least 0.9, where 1 is the maximum; inactive = score below 0.9.

What was measured:
[1] = APR_HepG2_CellCycleArrest_24hr: Apredica 24-hour HepG2 Assay for Cell Cycle Arrest (AID 2282905); details: imaging, actives raise or lower the signal;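 also: cell cycle arrest scored as ratio of 2N to 4N nuclear DNA content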
Outline: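 Step one: dose HepG2 with test compounds, 0.39–200 uM, 0.5% DMSO, 24 hr. Step two: fix, permeabilize, stain nuclei with Hoechst 33342. Step three: image six fields per well at 20x, quantify DNA content, fit bidirectionally relative to DMSO.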

[2] = APR_HepG2_NuclearSize_24hr: Apredica 24-hour HepG2 Assay for Nuclear Size (AID 2282907); details: high-content imaging, actives raise or lower the signal
Outline: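 After fixation and permeabilization, 24-hr-treated HepG2 cells were stained with Hoechst 33342 and imaged on an ArrayScan (20x). Doses spanned 0.39–200 uM in duplicate. Nuclear diameter changes in either direction were fitted relative to 0.5% DMSO controls.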

[3] = APR_HepG2_CellLoss_24hr: Apredica 24-hour HepG2 Assay for Cell Loss (AID 2282908); details: high-content imaging;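 as to AC50: fit in both directions so a hit may be cell loss or gain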
Outline: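 Duplicate wells received compound at ten concentrations (0.39–200 uM; final DMSO 0.5% v/v). After fixation with formaldehyde, nuclei stained with Hoechst 33342 were imaged at 20x. Loss or gain of cell count was fitted relative to DMSO controls.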

[4] = APR_HepG2_MicrotubuleCSK_24hr: Apredica 24-hour HepG2 Assay for Microtubule CSK Stabilty (AID 2282909); details: HepG2 microtubule cytoskeleton imaging, actives raise or lower the signal
Outline: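 Microtubule stability is scored from tubulin immunofluorescence in fixed HepG2 cells imaged at 20x. Cells receive ten compound concentrations up to 200 uM for 24 h; taxol and DMSO serve as positive and negative controls.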

[5] = APR_HepG2_MitoticArrest_24hr: Apredica 24-hour HepG2 Assay for Mitotic Arrest (AID 2282910); details: high-content imaging, actives raise or lower the signal
Outline: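 Treatment lasted 24 hr in the human HepG2 line at 0.39–200 uM, solvent held at 0.5% DMSO. Fixed cells were stained with Hoechst 33342 and anti-phospho-histone H3, imaged at 20x, and analysed by gain- or loss-of-signal fitting against DMSO.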

[6] = APR_HepG2_MitoMembPot_24hr: Apredica 24-hour HepG2 Assay for Mitochondrial Membrane Potential (AID 2282911); details: imaging, actives raise or lower the signal
Outline: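 Mitochondrial dye uptake (MitoTracker Red CMXRos, 250 nM, 30 min pre-fixation) in HepG2 after 24 hr compound exposure, 0.39–200 uM; ArrayScan images at 20x, activity fitted in both directions relative to DMSO.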

[7] = APR_HepG2_MitoMass_24hr: Apredica 24-hour HepG2 Assay for Mitochondrial Mass (AID 2282912); details: high-content imaging, actives raise or lower the signal
Outline: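 Readout: fluorescence of MitoTracker Red CMXRos (250 nM, added 30 min pre-fixation) in fixed HepG2 cells imaged by HCS. Exposure lasted 24 hr at 0.39–200 uM; increases and decreases were both fitted relative to DMSO.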

[8] = APR_HepG2_p53Act_24hr: Apredica 24-hour HepG2 Assay for p53 Activation (AID 2282913); details: high-content imaging, actives raise or lower the signal;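 also: p53 protein immunofluorescence averaged per cell in HepG2 with Hoechst nuclei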
Outline: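 Following 24 hr dosing of HepG2 at 0.39–200 uM, the cells undergo formaldehyde fixation, Triton permeabilization and multiplexed antibody labeling that includes p53 (Cy5). Signal from the imaging is referenced to DMSO solvent controls.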

[9] = APR_HepG2_CellCycleArrest_72hr: Apredica 72-hour HepG2 Assay for Cell Cycle Arrest (AID 2282914); details: high-content imaging, actives raise or lower the signal
Outline: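 Using multiplexed high-content imaging, HepG2 nuclei stained with Hoechst 33342 (2 ug/mL) were analysed for DNA content after fixation and permeabilization. Treatment lasted 72 hr across 0.39–200 uM in duplicate with final DMSO 0.5% v/v; DMSO served as negative control.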

[10] = APR_HepG2_CellLoss_72hr: Apredica 72-hour HepG2 Assay for Cell Loss (AID 2282915); details: high-content imaging
Outline: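 HepG2 cells were exposed for 72 hr to compounds at 0.39–200 uM (ten concentrations, duplicate) in 0.5% v/v final DMSO. Nuclei were stained with Hoechst 33342 after 3.7% formaldehyde fixation, imaged at 20x, and counted; fits bidirectional versus DMSO.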

In the case of `O=C(CCCCCCCCc1cccnc1)N1CCC(C=C(c2ccccc2)c2ccccc2)CC1`, the outcome [1] is reported as “inactive”, the outcome [2] is reported as “inactive” and the outcome [3] is reported as “inactive”. For the same molecule, the outcome [4] was “inactive”, the outcome [5] was “inactive” and the outcome [6] was “inactive”. For the same molecule, the outcome [7] was “inactive”, the outcome [8] was “inactive” and the outcome [9] was “inactive”.
For `CC[C@H](C)C(=O)O[C@H]1C[C@@H](C)C=C2C=C[C@H](C)[C@H](CC[C@@H]3C[C@@H](O)CC(=O)O3)[C@H]21`, the outcome [1] was “inactive”, the outcome [2] was “inactive” and the AC50 [3] was 82 µM (active). The outcome [4] was “inactive”, the AC50 [5] was 28.9 µM (active) and the AC50 [6] was 48.8 µM (active). The AC50 [7] was 5.52 µM (active), the outcome [8] was “inactive” and the outcome [9] was “inactive”.
For `O=C(OC[C@H]1O[C@@H](OC(=O)c2cc(O)c(O)c(OC(=O)c3cc(O)c(O)c(O)c3)c2)[C@H](OC(=O)c2cc(O)c(O)c(OC(=O)c3cc(O)c(O)c(O)c3)c2)[C@@H](OC(=O)c2cc(O)c(O)c(OC(=O)c3cc(O)c(O)c(O)c3)c2)[C@@H]1OC(=O)c1cc(O)c(O)c(OC(=O)c2cc(O)c(O)c(O)c2)c1)c1cc(O)c(O)c(OC(=O)c2cc(O)c(O)c(O)c2)c1`, the outcome [1] was “inactive”, the outcome [2] was “inactive” and the outcome [3] was “inactive”. The outcome [4] was “inactive”, the outcome [5] was “inactive” and the AC50 [6] was 26.4 µM (active). For the same molecule, the AC50 [7] was 23.9 µM (active), the AC50 [8] was 20.8 µM (active) and the outcome [9] was “inactive”.
In the case of `CC(C)CCCCCCOC(=O)c1ccc(C(=O)OCCCCCCC(C)C)c(C(=O)OCCCCCCC(C)C)c1`, the outcome [1] is reported as “inactive”, the outcome [2] is reported as “inactive” and the outcome [3] is reported as “inactive”. For the same molecule, the outcome [4] was “inactive”, the outcome [5] was “inactive” and the outcome [6] was “inactive”. For the same molecule, the outcome [7] was “inactive”, the outcome [8] was “inactive” and the outcome [9] was “inactive”.
In the case of `CC1=CC(=O)CC(C)(C)C1`, the outcome [1] is reported as “inactive”, the outcome [2] is reported as “inactive” and the outcome [3] is reported as “inactive”. For the same molecule, the outcome [4] was “inactive”, the outcome [5] was “inactive” and the outcome [6] was “inactive”. The outcome [7] was “inactive”, the outcome [8] was “inactive” and the outcome [9] was “inactive”.
With `CC(C)(O)c1coc(S(=O)(=O)NC(=O)Nc2c3c(cc4c2CCC4)CCC3)c1` the outcome [1] was “inactive”, the outcome [2] was “inactive” and the outcome [3] was “inactive”. The outcome [4] was “inactive”, the outcome [5] was “inactive” and the outcome [6] was “inactive”. The outcome [7] was “inactive”, the outcome [8] was “inactive” and the outcome [9] was “inactive”.
In the case of `CC(C)=CCCC(C)CCO` (centres undefined), the outcome [1] is reported as “inactive”, the outcome [2] is reported as “inactive” and the outcome [3] is reported as “inactive”. The outcome [4] was “inactive”, the outcome [5] was “inactive” and the outcome [6] was “inactive”. For the same molecule, the outcome [7] was “inactive”, the outcome [8] was “inactive” and the AC50 [9] was 0.0388 µM (active).
In the case of `CC(O)CN(CCN(CC(C)O)CC(C)O)CC(C)O` (centres undefined), the outcome [1] is reported as “inactive”, the outcome [2] is reported as “inactive” and the outcome [3] is reported as “inactive”. For the same molecule, the outcome [4] was “inactive”, the outcome [5] was “inactive” and the outcome [6] was “inactive”. For the same molecule, the outcome [7] was “inactive”, the outcome [8] was “inactive” and the outcome [9] was “inactive”.
With `COc1ccc(-n2nc(C(F)F)cc2-c2ccc(S(C)=O)cc2)cc1` (centres undefined) the AC50 [1] was 49.5 µM (active), the outcome [2] was “inactive” and the outcome [3] was “inactive”. The outcome [4] was “inactive”, the outcome [5] was “inactive” and the AC50 [6] was 5.03 µM (active). For the same molecule, the outcome [7] was “inactive”, the outcome [8] was “inactive” and the outcome [9] was “inactive”.
With `Cc1ccc(N)cc1O` the outcome [1] was “inactive”, the outcome [2] was “inactive” and the outcome [3] was “inactive”. For the same molecule, the outcome [4] was “inactive”, the outcome [5] was “inactive” and the AC50 [6] was 0.917 µM (active). For the same molecule, the outcome [7] was “inactive”, the outcome [8] was “inactive” and the outcome [9] was “inactive”. The AC50 [10] was 10.5 µM (active).
For `O=C(O)CCN(C1(C(=O)NO)CCCC1)S(=O)(=O)c1ccc(Oc2ccc(F)cc2)cc1`, the outcome [1] was “inactive”, the outcome [2] was “inactive” and the outcome [3] was “inactive”. For the same molecule, the outcome [4] was “inactive”, the outcome [5] was “inactive” and the outcome [6] was “inactive”. For the same molecule, the outcome [7] was “inactive”, the outcome [8] was “inactive” and the outcome [9] was “inactive”.
With `CCCCC(CC)COC(=O)CCCCCCCCC(=O)OCC(CC)CCCC` (centres undefined) the outcome [1] was “inactive”, the outcome [2] was “inactive” and the AC50 [3] was 117 µM (active). For the same molecule, the AC50 [4] was 128 µM (active), the AC50 [5] was 68.5 µM (active) and the outcome [6] was “inactive”. For the same molecule, the outcome [7] was “inactive”, the AC50 [8] was 108 µM (active) and the AC50 [9] was 170 µM (active). For the same molecule, the AC50 [10] was 100 µM (active).
With `O=C(O)CC(O)C(=O)O` (centres undefined) the outcome [1] was “inactive”, the outcome [2] was “inactive” and the outcome [3] was “inactive”. The outcome [4] was “inactive”, the outcome [5] was “inactive” and the outcome [6] was “inactive”. For the same molecule, the outcome [7] was “inactive”, the outcome [8] was “inactive” and the outcome [9] was “inactive”. The outcome [10] was “inactive”.
With `CCOCCO` the outcome [1] was “inactive”, the outcome [2] was “inactive” and the outcome [3] was “inactive”. The outcome [4] was “inactive”, the outcome [5] was “inactive” and the outcome [6] was “inactive”. For the same molecule, the outcome [7] was “inactive”, the outcome [8] was “inactive” and the outcome [9] was “inactive”.
In the case of `CN(C)c1ccc(Cc2ccc(N(C)C)cc2)cc1`, the outcome [1] is reported as “inactive”, the outcome [2] is reported as “inactive” and the outcome [3] is reported as “inactive”. The outcome [4] was “inactive”, the outcome [5] was “inactive” and the AC50 [6] was 55.9 µM (active). The outcome [7] was “inactive”, the outcome [8] was “inactive” and the AC50 [9] was 50.8 µM (active).
For `CCCCCCc1ccc(O)cc1O`, the AC50 [1] was 89.8 µM (active), the outcome [2] was “inactive” and the AC50 [3] was 103 µM (active). The outcome [4] was “inactive”, the AC50 [5] was 95.4 µM (active) and the AC50 [6] was 46.1 µM (active). For the same molecule, the AC50 [7] was 125 µM (active), the AC50 [8] was 104 µM (active) and the outcome [9] was “inactive”.
In the case of `O=C1OC(=O)C2C3C=CC(C3)C12` (centres undefined), the outcome [1] is reported as “inactive”, the outcome [2] is reported as “inactive” and the outcome [3] is reported as “inactive”. For the same molecule, the outcome [4] was “inactive”, the outcome [5] was “inactive” and the outcome [6] was “inactive”. For the same molecule, the outcome [7] was “inactive”, the outcome [8] was “inactive” and the outcome [9] was “inactive”.
For `CN(C)c1ccc(N=NS(=O)(=O)O)cc1`, the AC50 [1] was 86.9 µM (active), the outcome [2] was “inactive” and the outcome [3] was “inactive”. The outcome [4] was “inactive”, the outcome [5] was “inactive” and the outcome [6] was “inactive”. The outcome [7] was “inactive”, the outcome [8] was “inactive” and the AC50 [9] was 54.3 µM (active). The AC50 [10] was 71.7 µM (active).
With `Cn1c(=O)c2c(ncn2C)n(C)c1=O` the outcome [1] was “inactive”, the outcome [2] was “inactive” and the outcome [3] was “inactive”. For the same molecule, the outcome [4] was “inactive”, the outcome [5] was “inactive” and the outcome [6] was “inactive”. The outcome [7] was “inactive”, the outcome [8] was “inactive” and the outcome [9] was “inactive”.
In the case of `Cn1cnc([N+](=O)[O-])c1Sc1ncnc2nc[nH]c12`, the outcome [1] is reported as “inactive”, the outcome [2] is reported as “inactive” and the outcome [3] is reported as “inactive”. For the same molecule, the outcome [4] was “inactive”, the outcome [5] was “inactive” and the outcome [6] was “inactive”. For the same molecule, the outcome [7] was “inactive”, the outcome [8] was “inactive” and the outcome [9] was “inactive”. The AC50 [10] was 44.8 µM (active).
For `CC(C)=CCCC(C)=CC=O`, the outcome [1] was “inactive”, the outcome [2] was “inactive” and the outcome [3] was “inactive”. For the same molecule, the outcome [4] was “inactive”, the outcome [5] was “inactive” and the outcome [6] was “inactive”. The outcome [7] was “inactive”, the outcome [8] was “inactive” and the outcome [9] was “inactive”.
